Hit rate of the full screen: of about 110,000 compounds, about 40 (0.04%) were called active. Another 22% or so got no clear call; they are omitted. The entries come from a sample that favours actives as a whole. A number with no mark means an inactive call. Calls follow the shape of the dose curve; as a rule, active = well fitted curve in the direction sought with a large enough effect in the signal ratio (not every such curve was filed as active); inconclusive = small, poorly fitted or top-dose-only effect, or a change in a side signal; inactive = flat fitted curve, though single readings scatter; the % refers to the signal ratio.
Potency is read from the fitted curve at half-maximal effect.

The test can be described thus: IkB Signaling.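 As to IkBa stabilization activation: 0% = basal untreated cells and 100% = reference inhibitor full response.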 Particulars: ABC-DLBCL IkBa-CBG/CBR dual luciferase ratio, 4 h; series mostly up to 57.1 µM; IkBa stabilization activation: at the top concentration. The text has this:
NIH Molecular Libraries Screening Centers Network [MLSCN]
NIH Chemical Genomics Center [NCGC]
Nuclear factor kappa-B (NF-kappa-B) plays an important role in normal B cell development and survival. Diffuse large B cell lymphoma (DLBCL) is the most commonly observed type of non-Hodgkin's lymphoma. Gene expression analysis has identified an activated B cell-like subtype of DLBCL (ABC-DLBCL) which expresses known NF-kappa-B target genes. […] However, targets upstream of IKK have been largely unexplored and so nodes upstream of IKK in the NF-kappa-B pathway remain untested due to the lack of chemical probes.
A cell-sensor assay for I-kappa-B-alpha stabilization was developed with NIH investigator Dr. R. Eric Davis in Dr. Louis M. Staudt's laboratory. The assay uses green (CBG68) and red (CBR) emitting beetle luciferases [Chroma-Glo(TM) developed by Promega Corp.] where the green luciferase is fused to I-kappa-B-alpha and the red luciferase is present in its native state. Both luciferase genes are stably present in the OCI-Ly3 human ABC DLBCL cell line, but their expression is under the control of tetracycline-inducible promoters. Following the addition of doxycycline to induce expression of the luciferases, the green luminescence in control cultures rises only slowly because the CBG fusion partner I-kappa-B-alpha is targeted by IKK activity for rapid degradation. In contrast, green luminescence rises rapidly in the presence of proteasome inhibitors or IKK inhibitors. The rise in red luminescence of CBR is not affected by proteasome or IKK inhibitors, and serves as normalization for cell number and nonspecific effects. Compounds were screened as a concentration-titration series that ranged from 57 uM to 0.7 nM.
NCGC Assay Protocol Summary:
Cells were seeded in 1536-well plates at 5000 cells/3ul in IMDM medium containing 0.5% FBS, w/o phenol red, L-glutamine, 25 mM HEPES, 3 mg/ml sodium bicarbonate. After centrifugation for 1 min. at 1000 rpm, 23 nl of compounds or DMSO were delivered to each well using a pin tool. Then 1ul 80ng/ml doxycycline was dispensed into white solid 1536-well plates and the plates were incubated at 37C/5% C02 in a cell incubator for 4 hrs. Then 4 ul Chroma-Glo luminescent substrate mix (Promega) was added to each well. The plate was incubated at R.T. for 10-15 min. The plates were measured on a ViewLux plate reader for green luminescence (540/20 nm filter) and red luminescence (618/8 nm filter). The green and red luminescent signals were corrected for red and green luminescence filter overlap using previously determined filter calibration constants (determined using the procedure outlined in the Promega Technical Manual). The %Activity was determined from the ratio of corrected green/red luminescent values. Green luminescent and ratio %Activity was determined by normalizing to the difference in signal between basal cells (0% Activity) and cells incubated with 10 uM of the proteasome inhibitor MG-132 (100% Activity). Red luminescent %Activity was normalized to the difference between red luminesence in basal cells (0%Activity) and zero luminescence (-100% Activity).
Concentration-response curves were fitted to the signals arising from the green luminescence (I-kappa-B-alpha-luciferase fusion; IkB-luc) and the red luminescence (unfused luciferase; luc) as well as the calculated ratio. The concentration-effect curves were then classified based on curve quality (r2), response magnitude and degree of measured activity. Compounds were then categorized based on their concentration-response curves for all three datasets (Ikb-luc, luc and ratio).
Keywords: IKK, I-kappa-B, IkB, IkBa, cytotoxicity, luminescence, MLSMR, MLSCN, NIH Roadmap, qHTS, NCGC
On to `O=C(COc1ccccc1F)OCc1cc(=O)n2nc(C3CCCCC3)sc2n1`, for which the “IkBa stabilization activation” value is 2.16%.

`CSc1cccc(NC(=O)CN2C(=O)CCc3cc(S(=O)(=O)N4CCCCC4)ccc32)c1`: the “IkBa stabilization activation” value was 3.58%. As to `CCOC(=O)c1ccc(-c2ccc(/C=C(\C#N)C(=O)Nc3ccc(C)cc3)o2)cc1`, the “IkBa stabilization activation” value is -0.769%. `CCN(CC)c1ccc(NC(=O)Cn2nc3c(cc2=O)CCCC3)c(C)c1`: the “IkBa stabilization activation” value is 2.3%. In the case of `Cc1ccc(C)c(NC(=O)C2CCCN(S(=O)(=O)c3cn(C)cn3)C2)c1` (stereo not drawn), the “IkBa stabilization activation” value is 1.43%. As for `CCOc1ccc(OCC)c(Nc2nc3ccccc3n3nnnc23)c1`, the “IkBa stabilization activation” value was 1.77%. Regarding `Cc1ccc2oc(=O)c3cnn(CC(=O)NCc4ccccc4Cl)c3c2c1`, the “IkBa stabilization activation” value was 0.266%. Take `CCn1cc(C(=O)N(C)Cc2ccccc2)c(=O)c2cc(S(=O)(=O)N3CCCCCC3)ccc21`: the “IkBa stabilization activation” value was 1.18%. Take `O=C(CC1Oc2ccccc2NC1=O)NCc1ccc(F)cc1` (stereo not drawn): the “IkBa stabilization activation” value is 2.65%. As for `NC(=O)C1CCN(C(=O)c2cccc(NC(=O)c3nsc4ccccc34)c2)CC1`, the “IkBa stabilization activation” value is -1.38%.

Consider `CCn1c2c(c(=O)n3ncc(C(=O)N4CCN(c5ccccc5)CC4)c13)CN(Cc1ccc(OC)cc1)CC2`, for which the “IkBa stabilization activation” value was 1.86%. Same read-out and setting: with `CCc1ccccc1NC(=O)c1ccc2c(c1)CCN2S(C)(=O)=O` the figure was 1.19%; with `O=C(CCc1nc(CN2CCN(S(=O)(=O)c3ccc(Cl)cc3)CC2)no1)N1CCCCC1`, 1.11%; with `COc1ccc(-n2c(C)nc3c(cnn3-c3ccc(F)cc3)c2=O)cc1`, -2.95%. On to `COc1ccc(NS(=O)(=O)c2cc3c(cc2C)N(C(C)=O)CCO3)cc1`, for which the “IkBa stabilization activation” value was 12.8%. Consider `Cc1cccc(NC(=O)CSc2nc(-c3ccco3)cc(C(F)(F)F)n2)c1C`, for which the “IkBa stabilization activation” value was 1.98%. Regarding `COc1cc(NC(=O)NCC2CCN(Cc3ccc(C)cc3)CC2)cc(OC)c1OC`, the “IkBa stabilization activation” value was 2.66%. Consider `CCCC(=O)Nc1c(O)c2ccccc2[nH]c1=O`, for which the “IkBa stabilization activation” value was -0.355%. `Cc1ccc(CNS(=O)(=O)c2ccc(-c3cc(C(F)(F)F)on3)s2)cc1`: the “IkBa stabilization activation” value was -4.13%. As for `Cc1ccc(Cl)cc1N1CCN(C(=O)c2cn(C)c3ccc(S(=O)(=O)N(C)C4CCCCC4)cc3c2=O)CC1`, the “IkBa stabilization activation” value was -0.507%.

For `Cc1ccc2sc(N(Cc3cccnc3)C(=O)C3COc4ccccc4O3)nc2c1C` (stereo not drawn), the “IkBa stabilization activation” value was -0.437%. For `CCC(=O)N1CCc2cc(S(=O)(=O)NC(Cc3ccccc3)C(=O)NCc3ccccc3)ccc21` (stereo not drawn), the “IkBa stabilization activation” value is 0.67%. As for `COc1cccc(CNC(=O)C2CCC(CNS(=O)(=O)c3cccs3)CC2)c1` (stereo not drawn), the “IkBa stabilization activation” value was -3.86%. With `CC(=O)c1ccc(Oc2cc(C)nc(-n3nc(C)cc3C)n2)cc1`, the Potency was 6.31 µM (active). Regarding `CCOc1ccc(N(CC)C(=O)c2noc3c2COc2ccc(C)cc2-3)cc1`, the “IkBa stabilization activation” value was -0.625%. Regarding `Cc1cc(C)n(-c2ccc(Cl)c(C(=O)O)n2)n1`, the “IkBa stabilization activation” value is 1.24%. The same measure, in the same setting: with `Cc1ccccc1-c1nc(CS(=O)(=O)CC(=O)NC(C)c2ccccc2)c(C)o1` (stereo not drawn) the figure was -1.28%; with `Cc1cccc(-c2nc(SCc3ccc(Br)cc3)n3[nH]c(=O)cc3n2)c1`, -5.03%; with `Cc1ccc(NC(=O)Cn2nnc3sc4c(c3c2=O)CCC(C)C4)cc1` (stereo not drawn), -2.75%. `Cc1ccccc1CN1CCC(CNC(=O)c2c(C)oc3ncnc(N4CCCCC4)c23)CC1`: the “IkBa stabilization activation” value is 0.0466%. With `COc1ccc(C2c3c(oc4ccccc4c3=O)C(=O)N2Cc2ccc3c(c2)OCO3)cc1` (stereo not drawn), the “IkBa stabilization activation” value was 3.44%. `CCOC(=O)c1ccc(NC(=O)c2c(NCc3cccc(OC)c3)sc3c2CCC3)cc1`: the “IkBa stabilization activation” value is -1.01%. Same read-out and setting: with `COc1ccc(CNC(=O)C(C)n2nc(C)c3c(C)n(-c4ccccc4)nc3c2=O)c(OC)c1` (stereo not drawn) the figure was 2.88%. On to `CCOC(=O)c1c(C)[nH]c(C)c1S(=O)(=O)NCC(=O)NCc1cccc(C)c1`, for which the “IkBa stabilization activation” value is 0.835%. For the compound `Cc1cc(C)cc(NC(=O)c2cnc3sc(N4CCCC4)nn3c2=O)c1`, the “IkBa stabilization activation” value was -3.48%. In the case of `Cc1cc(C)c(NC(=O)Cn2c(SCC(=O)NCc3ccccc3)nc3ccccc32)c(C)c1`, the “IkBa stabilization activation” value is -0.55%. In the case of `CCc1cccc(NC(=O)Cn2nc(CC)n3c(cc4cc(C)ccc43)c2=O)c1`, the “IkBa stabilization activation” value is 6.39%.

`Cc1ccc(C)c(CN2C(=O)c3ccccc3S(=O)c3ccc(C(=O)N4CCOCC4)cc32)c1` (stereo not drawn): the “IkBa stabilization activation” value is 0.246%. With `CCc1ccc(NC(=O)CN2C(=O)CCSc3ccc(S(=O)(=O)N4CCCC4)cc32)cc1`, the “IkBa stabilization activation” value is 1.01%. As to `Cc1cc(OCC(=O)NCC2(N(C)C)CCCCC2)cc(C)c1Cl`, the “IkBa stabilization activation” value is 1.43%. As for `COC(=O)c1ccc(NC(=O)CCc2c(C)nn(-c3ccc(N4CCCC4)nn3)c2C)cc1`, the “IkBa stabilization activation” value is 1.12%. In the case of `COCCn1c(CCC(=O)Nc2cc(C)ccc2C)nc2cccnc21`, the “IkBa stabilization activation” value is 1.81%.

Consider `CCN(CC)CCNC(=O)CN1N=C(c2ccc(OC)cc2)CCC1=O`, for which the “IkBa stabilization activation” value is -1.9%.

The values are drawn from PubChem BioAssay AID445 (National Center for Advancing Translational Sciences (NCATS), 2006).
